# Source: PubChem (National Center for Advancing Translational Sciences (NCATS))
# GALK inh: galactokinase (human) inhibition; 270,000 tested, 0.007% active; Purified GALK, Kinase-Glo residual ATP luminescence; AID 1868; Potency, µM (doses to about 57.5 µM), for inactives: at the highest dose activity change, negative = inhibition, actives largely listed as inhibitors; note: potency is the fitted concentration of half-maximal effect
#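 The enzyme phosphorylates galactose (100 uM) using ATP (35 uM); inhibition is detected as higher residual ATP, quantified by bioluminescence after 1 h reaction at room temperature, pH 8.0.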
# PI4K2A block: blocks human PI4K2A kinase activity | purified PI4K2A, ADP-Glo luminescence, 1 h; active compounds read low | AID 1346378 | 420,000 tested, 0.13% active | activity change, negative = inhibition, % at 76.9 µM | Q9BTU6; in the data active = activity change below about -50%; inconclusive = mostly about -30% to -49%;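 note: -100% = wells without enzyme as full effect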
#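 In this quantitative HTS, ADP production by PI4K2A was quantified luminescently after 1 h at ambient temperature; 100 microM adenosine served as plate-quality control.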
# USP2a inh: blocks human ubiquitin-specific protease USP2a. O75604. USP2 core, Ub-CHOP2 coupled fluorogenic reporter, 485/531. Potency, µM (top dose mostly 38.3 µM), for the others: at the top dose activity change, negative = inhibition, most hits filed as inhibitors. 330,000 tested, 0.01% active;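 note: potency is the fitted concentration of half-maximal effect; plate controls were DMSO wells for no effect and full inhibition by NEM control for full effect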
# Target sequence (O75604 whole entry, looked up): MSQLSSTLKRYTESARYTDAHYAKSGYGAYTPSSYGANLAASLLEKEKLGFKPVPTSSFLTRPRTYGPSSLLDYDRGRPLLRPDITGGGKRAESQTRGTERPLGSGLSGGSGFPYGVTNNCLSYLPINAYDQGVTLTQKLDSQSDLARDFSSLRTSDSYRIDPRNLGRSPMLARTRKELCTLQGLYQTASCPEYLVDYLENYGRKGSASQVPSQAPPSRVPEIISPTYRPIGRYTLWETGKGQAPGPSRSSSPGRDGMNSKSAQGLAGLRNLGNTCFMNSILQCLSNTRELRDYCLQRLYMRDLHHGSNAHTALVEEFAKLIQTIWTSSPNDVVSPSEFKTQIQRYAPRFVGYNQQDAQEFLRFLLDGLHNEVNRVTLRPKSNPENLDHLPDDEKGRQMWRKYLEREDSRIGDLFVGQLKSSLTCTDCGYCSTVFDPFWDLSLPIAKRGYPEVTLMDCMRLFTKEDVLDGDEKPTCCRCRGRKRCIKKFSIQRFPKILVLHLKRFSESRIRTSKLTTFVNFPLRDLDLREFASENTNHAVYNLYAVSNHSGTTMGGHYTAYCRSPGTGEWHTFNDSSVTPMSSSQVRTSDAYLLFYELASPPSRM
#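 Cell-free coupled assay: 10nM USP2 core preincubated 30min RT with compound in Tris-HCl pH 8.0/CaCl2/CHAPS buffer, then 25nM Ub-CHOP2 and 25nM reporter substrate; fluorescence (Ex 485/Em 531) read after 60min RT, normalized to NEM inhibition, concentration-response curves fitted.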
# USP1-UAF1 inh: inhibitors of human USP1/UAF1 deubiquitinase; recombinant USP1/UAF1, Ub-Rhodamine cleavage fluorescence; AID 743255; O94782; Potency, µM (series often up to 57.1 µM), inactives show at the highest dose activity change, negative = inhibition, most hits filed as inhibitors; 390,000 tested, 0.23% active; note: potency is the fitted concentration of half-maximal effect; nearly all actives have a fitted effect of over 60% in size
#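 USP1/UAF1 complex at 1 nM was preincubated with compound for 15 min at room temperature, then Ub-Rho substrate (150nM final) was added. Fluorescence (480/540 nm) was read kinetically, 6 reads every 60 seconds.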
# Eya2 inh: Eya2 (human) phosphatase inhibition; O00167; 330,000 tested, 0.006% active; AID 488837; Potency, µM (top dose mostly 76.9 µM), inactives show at the top dose activity, negative = inhibition, usual class: inhibitors; recombinant Eya2, OMFP fluorescence dephosphorylation (OMFP is methylfluorescein phosphate); note: potency is the fitted concentration of half-maximal effect
#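 Eya2 (0.2 uM) preincubated 10 min at ambient with compound, then OMFP substrate added at 50 uM; 10 min reaction in 50 mM HEPES pH 7.5, 50 mM NaCl, 5 uM MgCl2, 0.05% BSA, 1 mM DTT. Fluorescence read at Ex 485/Em 525 nm.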
# Coupling enz: counter-screen for Giardia aldolase inhibitors: coupling enzyme system; activity change, negative = inhibition, % at 58.2 µM, hits read low; 290,000 tested, 0.67% active; coupling enzyme system counterscreen, AmpLite Red fluorescence; AID 2472; in the data active = activity change below about -30%
#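 Counterscreen lacking aldolase: glyceraldehyde-3-phosphate coupling-enzyme reagent preincubated 10 min at RT with compound (at 57.5 uM final), then substrate/coupling system with AmpLite Red added; fluorescence read at 525/598 nm after 20 min RT.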
# The depositor's hits bear a star; ? = inconclusive; / = no result given; ! = a repeat was not active. Shown are actives, neighbours in structure and some others; about 0.71% of the full set was active somewhere. Unless noted, calls come from the whole dose curve; as a rule, active = well fitted curve in the direction sought with a large enough effect; inconclusive = small, poorly fitted or top-dose-only effect, or another doubt; inactive = no such curve, though single readings can be large; an effect the other way counts as inactive or inconclusive. Unless noted, % is set by controls: 0 for no effect and ±100 for the full control effect.
SMILES,GALK inh,PI4K2A block,USP2a inh,USP1-UAF1 inh,Eya2 inh,Coupling enz
COc1ccc(NC(=S)Nc2ccc3nc(C)c(C)nc3c2)cc1,-3%,2,-2%,-20%,-5%,-21
Cn1cccc1C1C(C#N)=C(N)OC2=C1C(=O)CCC2 (centres undefined),-2%,-10,1%,-15%,17%,-34*
COC(=O)CCC(=O)OC1(C)C(=O)C2=CN(C(CO)CO)C(c3ccc(OC)cc3)=CC2=C(Br)C1=O (centres undefined),-1%,/,14%,/,-5%,-48*!
COc1ccccc1CNC(=O)COC(=O)c1cc(C)nc2ccccc12,/,2,1%,-8%,5%,/
COc1ccc2[nH]c(=O)c(CNc3ccccc3)cc2c1,3%,-1,0%,-19%,21%,-35*
COc1ccc(NC(=O)CN2CCN(Cc3ccc4c(c3)OCO4)CC2)cc1OC,0%,23,-12%,-8%,-23%,-38*
CCC(C(=O)Nc1cc(Cl)c(OC)cc1OC)c1ccccc1 (centres undefined),-2%,1,-1%,-15%,3%,-1
O=C1c2ccccc2C(=O)N1/N=C/c1ccc(O)c(O)c1O,-2%,-9,7%,?,-12%,-68*
COc1ccccc1CNC(=O)CSc1nc(=O)[nH]c2c1CCC2,/,4,/,-3%,/,/
CSCC[C@H](NC(=O)[C@H](CCCNC(=N)N)NC(=O)[C@H](Cc1ccc(O)cc1)NC(=O)[C@@H]1CCCN1C(=O)CNC(=O)[C@H](CCC(=O)O)NC(=O)[C@H](CC(=O)O)NC(=O)[C@H](CCCCN)NC(=O)[C@H](CCCCN)NC(=O)[C@H](CCC(=O)O)NC(=O)[C@H](C)N)C(=O)N[C@@H](CCC(=O)O)C(=O)N[C@@H](Cc1cnc[nH]1)C(=O)N[C@@H](Cc1ccccc1)C(=O)N[C@@H](CCCNC(=N)N)C(=O)N[C@@H](Cc1c[nH]c2ccccc12)C(=O)NCC(=O)N[C@@H](CO)C(=O)N1CCC[C@H]1C(=O)N1CCC[C@H]1C(=O)N[C@@H](CCCCN)C(=O)N[C@@H](CC(=O)O)C(=O)O,/,/,/,/,/,2
CCN(CC)c1ccc(N=Cc2ccc([N+](=O)[O-])o2)cc1,7%,-29,2%,?,4%,-39*
Cc1c2oc3c(C)ccc(C(=O)N[C@@H]4C(=O)N[C@H](C(C)C)C(=O)N5CCC[C@H]5C(=O)N(C)CC(=O)N(C)[C@@H](C(C)C)C(=O)O[C@@H]4C)c3nc-2c(C(=O)N[C@@H]2C(=O)N[C@H](C(C)C)C(=O)N3CCC[C@H]3C(=O)N(C)CC(=O)N(C)[C@@H](C(C)C)C(=O)O[C@@H]2C)c(N)c1=O,/,-2,/,/,/,-36*
CCCS(=O)(=O)c1c(S(=O)(=O)CCC)c2c(N)cccn2c1C(=O)c1ccc(F)cc1,-1%,-3,-6%,-6%,-8%,-38*
COC(=O)[C@]12C[C@H](CC(=O)NCCCCc3ccccc3)C(=O)N(CCC3=CCCCC3)C1=C[C@H](C(C)C)O[C@@H]2C1CC1,/,-1,/,/,/,/
CCN1CCc2c(sc(NC(=O)c3ccc(S(=O)(=O)N(CC)c4ccccc4)cc3)c2C(N)=O)C1,-8%,0,2%,28µM*,-7%,/
COc1ccccc1Nc1nnc(C)c(=O)[nH]1,0%,-1,2%,0%,1%,3
O=C1C(=O)c2c(C(=O)c3ccccc3)coc2-c2ccccc21,3%,-12,-5%,-9%,11%,-80*
CCN(c1ccccc1)c1nnc(NC(=O)Nc2ccc(Br)c(C)c2)s1,/,-1,/,-10%,/,/
COc1cc(C/C=C/c2ccccc2)c(OC)cc1O,/,/,/,/,/,-51*
COc1cccc(N2CC(NC(=O)c3ccc(S(=O)(=O)N4CCOCC4)cc3)CC2=O)c1 (centres undefined),/,-3,/,-18%,/,/
CCOC(=O)c1sc2nccc(OC)c2c1N=CNOC,-1%,-59*,1%,-22%,-9%,-1
COc1ccc(Sc2ccccc2CN(C)C)cc1OC,-3%,3,-1%,-16%,-6%,0
CCCCC(CCC(=O)Nc1ccn(-c2ccccc2)n1)C(=O)O (centres undefined),-2%,-1,11%,-5%,40µM*,6
COC(=O)CCCC1=CC2=CC(=O)C(C)(OC(=O)c3cccs3)C(=O)C2=CN1CCc1ccccn1 (centres undefined),-3%,-6,0%,?,2%,-31*!
